# Laboratory results from PubChem BioAssay.
# Activity calls are given as the source filed them.
# What was measured:
# [1] = small molecules captured by biotinylated probe aFSTL3 – biochemical, small-molecule microarray, fluorescence 635/667, stem cell growth factor project, primary screen (AID 1064); conditions: higher = more signal;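 note: measures binding of the biotinylated anti-FSTL3 antibody to printed compounds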
# [2] = binders from COS7 lysate, DM2A8 probe, primary screen, torsin A project, cell lysate, small-molecule microarray, fluorescence 635/667 (AID 1065); conditions: higher = more signal, COS7 lysate expressing mutant human TOR1A
# [3] = small molecules captured by biotinylated probe aFGF2 – biochemical, small-molecule microarray, fluorescence 635/667, stem cell growth factor project, primary screen (AID 1067); conditions: higher = more signal;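 note: measures binding of biotinylated aFGF2 protein to printed compounds on slides; z-score merges feature fluorescence and signal-to-noise across triplicate slides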
# [4] = small molecules captured by biotinylated probe aFGF10 – biochemical, small-molecule microarray, fluorescence 635/667, stem cell growth factor project, primary screen (AID 1071); conditions: higher = more signal;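 note: score merges 667 nm spot intensity and signal to noise from triplicate slides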
# [5] = molecular target: Neurogenic locus notch homolog protein 2 (Homo sapiens) (UniProt Q04721); assay: small molecules binding Notch2 protein – biochemical, small-molecule microarray, 635 nm fluorescence, stem cell growth factors, primary screen (AID 1073); conditions: higher = more signal
# [6] = molecular target: Pro-neuregulin-1, membrane-bound isoform (Homo sapiens) (UniProt Q02297); assay: small molecules binding neuregulin-1 protein – biochemical, small-molecule microarray, fluorescence 635/667, psychiatric disease protein project, primary screen (AID 1075); conditions: NRG1 binding, 635 nm fluorescence, higher = more signal;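 note: score combines 667 nm spot fluorescence with signal to noise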
# [7] = tested on: Neuregulin-1 EGF-like domain; assay: small molecules binding NRG1 EGF domain – biochemical, small-molecule microarray, 635 nm fluorescence, primary screen (AID 1081); conditions: higher = more signal;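 note: binding of the protein to compounds printed on small-molecule microarray slides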
# [8] = FRG1 expression reporter modulators in myotubes – cell-based, C2C12 myotubes, firefly/Renilla luciferase, luminescence, FRG1 inhibition for FSHD, primary screen (AID 1084); conditions: FRG1 promoter luciferase, higher = more signal, called active from +8 up or from −8 down
# [9] = small molecules captured by biotinylated probe aFST – biochemical, small-molecule microarray, fluorescence 635/667, stem cell growth factor project, primary screen (AID 1086); conditions: higher = more signal;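 note: score merges 667 nm fluorescence with signal-to-noise of each printed compound spot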
# [10] = binders of probe aHhip on microarray, primary screen, stem cell growth factor project, biochemical, small-molecule microarray, fluorescence 635/667 (AID 1087); conditions: higher = more signal;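 note: score merges spot fluorescence at 667nm with spot signal to noise ratio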
# Neurogenic locus notch homolog protein 2 (Homo sapiens), sequence (Q04721 whole entry, looked up, canonical isoform): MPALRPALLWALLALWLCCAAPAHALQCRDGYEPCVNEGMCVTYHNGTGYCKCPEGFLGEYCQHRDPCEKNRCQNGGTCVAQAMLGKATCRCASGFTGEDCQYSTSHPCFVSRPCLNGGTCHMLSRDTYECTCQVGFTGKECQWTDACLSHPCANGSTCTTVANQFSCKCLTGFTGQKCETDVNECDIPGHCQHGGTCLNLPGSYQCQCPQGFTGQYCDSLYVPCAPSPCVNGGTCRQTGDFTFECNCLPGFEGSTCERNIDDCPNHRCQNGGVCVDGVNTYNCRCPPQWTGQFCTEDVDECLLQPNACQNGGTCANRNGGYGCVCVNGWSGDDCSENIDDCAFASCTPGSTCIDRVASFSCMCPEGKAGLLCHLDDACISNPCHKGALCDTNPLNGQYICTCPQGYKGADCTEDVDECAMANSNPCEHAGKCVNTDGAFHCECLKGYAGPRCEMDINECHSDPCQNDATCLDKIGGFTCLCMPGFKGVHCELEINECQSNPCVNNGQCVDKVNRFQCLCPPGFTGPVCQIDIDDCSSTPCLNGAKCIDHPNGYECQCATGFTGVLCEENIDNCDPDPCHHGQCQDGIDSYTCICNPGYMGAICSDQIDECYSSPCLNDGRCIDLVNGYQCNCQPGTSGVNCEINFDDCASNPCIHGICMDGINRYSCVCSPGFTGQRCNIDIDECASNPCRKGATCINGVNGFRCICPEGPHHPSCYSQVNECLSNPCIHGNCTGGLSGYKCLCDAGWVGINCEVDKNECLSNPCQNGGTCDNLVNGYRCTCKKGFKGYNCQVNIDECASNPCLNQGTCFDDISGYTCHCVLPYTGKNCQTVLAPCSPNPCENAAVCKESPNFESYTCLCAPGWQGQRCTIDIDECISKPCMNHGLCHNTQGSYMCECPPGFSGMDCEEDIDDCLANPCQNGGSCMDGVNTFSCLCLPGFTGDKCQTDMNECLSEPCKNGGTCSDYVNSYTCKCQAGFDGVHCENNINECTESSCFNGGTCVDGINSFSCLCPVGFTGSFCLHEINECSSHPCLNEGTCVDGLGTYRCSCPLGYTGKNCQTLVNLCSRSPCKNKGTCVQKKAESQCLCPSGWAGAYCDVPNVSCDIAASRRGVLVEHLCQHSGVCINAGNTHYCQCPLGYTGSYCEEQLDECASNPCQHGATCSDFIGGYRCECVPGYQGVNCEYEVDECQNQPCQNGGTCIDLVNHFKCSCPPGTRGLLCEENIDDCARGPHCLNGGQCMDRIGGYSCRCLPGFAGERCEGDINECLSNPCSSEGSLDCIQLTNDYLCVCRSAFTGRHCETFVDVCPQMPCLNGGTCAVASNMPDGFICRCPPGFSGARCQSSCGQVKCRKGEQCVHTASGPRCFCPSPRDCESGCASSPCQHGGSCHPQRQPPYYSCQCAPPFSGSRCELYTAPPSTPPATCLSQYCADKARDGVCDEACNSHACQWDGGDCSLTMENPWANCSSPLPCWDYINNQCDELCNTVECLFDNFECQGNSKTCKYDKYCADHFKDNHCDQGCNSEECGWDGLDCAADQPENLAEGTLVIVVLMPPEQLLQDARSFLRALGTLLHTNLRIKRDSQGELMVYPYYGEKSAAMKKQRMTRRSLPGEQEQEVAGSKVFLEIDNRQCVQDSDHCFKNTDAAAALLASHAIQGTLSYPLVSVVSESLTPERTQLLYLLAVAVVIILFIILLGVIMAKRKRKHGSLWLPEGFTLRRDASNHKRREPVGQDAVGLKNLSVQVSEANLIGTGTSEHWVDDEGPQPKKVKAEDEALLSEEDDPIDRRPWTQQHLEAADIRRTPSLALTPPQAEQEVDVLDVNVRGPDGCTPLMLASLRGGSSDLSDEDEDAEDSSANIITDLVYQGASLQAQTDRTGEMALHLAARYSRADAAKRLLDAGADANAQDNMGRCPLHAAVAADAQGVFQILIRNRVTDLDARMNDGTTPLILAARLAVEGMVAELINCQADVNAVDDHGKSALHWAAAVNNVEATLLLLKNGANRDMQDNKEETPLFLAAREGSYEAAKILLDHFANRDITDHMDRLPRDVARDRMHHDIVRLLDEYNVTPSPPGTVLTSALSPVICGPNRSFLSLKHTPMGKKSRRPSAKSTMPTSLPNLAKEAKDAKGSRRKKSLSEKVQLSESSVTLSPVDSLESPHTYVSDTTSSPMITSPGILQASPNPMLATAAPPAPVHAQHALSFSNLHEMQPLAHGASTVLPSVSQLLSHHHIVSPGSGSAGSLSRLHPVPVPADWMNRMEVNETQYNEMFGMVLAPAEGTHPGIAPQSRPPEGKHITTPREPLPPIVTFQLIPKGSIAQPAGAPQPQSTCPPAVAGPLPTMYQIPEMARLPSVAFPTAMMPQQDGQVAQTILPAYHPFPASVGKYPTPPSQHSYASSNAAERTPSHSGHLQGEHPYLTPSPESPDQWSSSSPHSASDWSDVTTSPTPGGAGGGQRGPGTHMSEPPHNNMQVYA
# Pro-neuregulin-1, membrane-bound isoform (Homo sapiens), sequence (Q02297 whole entry, looked up, the tested form may be a part, canonical isoform): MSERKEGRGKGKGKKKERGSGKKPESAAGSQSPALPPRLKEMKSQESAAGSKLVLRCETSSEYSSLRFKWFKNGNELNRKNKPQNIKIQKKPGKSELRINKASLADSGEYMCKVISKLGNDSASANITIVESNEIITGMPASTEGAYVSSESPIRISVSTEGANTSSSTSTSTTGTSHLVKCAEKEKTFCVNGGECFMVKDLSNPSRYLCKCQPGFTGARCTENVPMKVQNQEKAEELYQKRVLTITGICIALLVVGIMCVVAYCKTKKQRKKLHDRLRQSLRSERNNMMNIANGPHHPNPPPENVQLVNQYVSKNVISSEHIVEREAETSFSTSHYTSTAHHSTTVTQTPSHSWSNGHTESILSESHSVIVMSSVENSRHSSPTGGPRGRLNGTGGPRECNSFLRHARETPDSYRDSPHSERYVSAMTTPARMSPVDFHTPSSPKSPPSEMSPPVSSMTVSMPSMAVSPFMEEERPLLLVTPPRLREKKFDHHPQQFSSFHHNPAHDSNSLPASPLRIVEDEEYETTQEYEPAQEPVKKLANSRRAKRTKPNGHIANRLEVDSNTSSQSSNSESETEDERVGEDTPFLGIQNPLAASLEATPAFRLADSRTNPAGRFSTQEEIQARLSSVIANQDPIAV
Structure (SMILES),composite z-score [1],composite z-score [2],composite z-score [3],composite z-score [4],composite z-score [5],composite z-score [6],composite z-score [7],z-score [8],composite z-score [9],composite z-score [10]
CCOC(=O)C[C@H]1[C@H](OC(=O)Cc2ccc3c(c2)OCO3)[C@@H](NC(=O)c2ccccc2)c2cc(OCCCO)ccc2N1C(=O)c1ccc2ccccc2n1,-0.146,-0.183,-0.147,0.352,0.671,0.485,0.55,-4.6 (inactive),0.0323,-0.175
COCCOC(=O)N1C(=O)[C@@]2(c3cc(C#Cc4ccc(OC)cc4)ccc31)[C@H](C(=O)N1CCc3cc(OC)c(OC)cc3C1)[C@H]1C(=O)O[C@H](c3ccccc3)[C@H](c3ccccc3)N1[C@@H]2c1ccc(O)cc1,-0.285,0.613,-0.129,0.64,1.47,1.17,1.19,0.707 (inactive),-0.0689,-0.297
O=C1C[C@@](C(=O)O)(c2ccc([N+](=O)[O-])cc2)[C@@H](c2ccc(CO)cc2)N1CC12CC3CC(CC(C3)C1)C2,0.524,0.603,-0.009,0.527,1.13,1.38,1.12,-2.54 (inactive),0.49,-0.196
CCCNC(=O)[C@@]1(Sc2ccc(C)cc2)CC(=O)N(Cc2ccccc2)[C@@H]1c1ccc(CO)cc1I,1.33,-0.0477,-0.0917,-0.008,0.367,0.848,1.23,-1.9 (inactive),0.692,-0.0346
COc1ccc(C#Cc2ccc3c(c2)[C@]2(C(=O)N3)[C@H](C(=O)O)[C@H]3C(=O)O[C@H](c4ccccc4)[C@H](c4ccccc4)N3[C@@H]2c2ccc(OCCO)cc2)cc1,-0.397,0.959,-0.0344,0.903,0.357,1.88,0.976,-0.176 (inactive),0.794,0.122
C=C(CCCC)/C(=C/C[C@H](OC(=O)c1ccncc1)c1ccc(CO)o1)c1cc(C(=O)OC)ccc1OC,-0.293,1.83,-0.116,0.418,0.822,1.01,1.26,-0.906 (inactive),0.381,0.0722
CC(C)NC(=O)[C@@H]1c2ccccc2C(=O)N(Cc2cc(C(F)(F)F)cc(C(F)(F)F)c2)[C@H]1c1ccc(CO)cc1,0.27,0.255,0.0032,-0.0264,0.805,0.104,0.663,0.306 (inactive),0.619,0.0596
CN(C)CCCC[C@@H]1NC(=O)[C@H]2C[C@@H](C(=O)NCCCCCCNC(=O)CS)[C@@H](c3ccc(O)cc3)N2C1=O,0.0462,0.576,-0.116,0.165,-0.549,0.848,1.11,1.15 (inactive),-0.337,-0.125
COCCCNC(=O)[C@@]1(Cc2ccccc2CN=[N+]=[N-])N=C(c2ccc(OCCCO)cc2)O[C@H]1c1ccccc1N=[N+]=[N-],0.749,1.06,0.0524,1.18,1.18,0.765,1.05,-1.21 (inactive),1.27,0.351
CCCCC(CC)C(O)C1C=CC2C(=O)NC(=O)C2N1Nc1ccccn1 (stereo not given),-0.252,-0.14,-0.0005,0.207,1.41,1.38,0.879,1.54 (inactive),0.245,0.204
C=C(/C(=C/C[C@@H](OC(=O)c1ccncc1)c1cccc(OCCO)c1)c1cc(C(=O)OC)ccc1OC)C(C)C,-0.295,0.679,-0.0549,0.579,0.868,0.826,0.981,-1.61 (inactive),0.351,-0.0994
C[C@@H]1ON(c2ccccc2)[C@H](c2ccccc2)[C@H]1C(=O)N1C(=O)OC[C@H]1Cc1ccccc1,-0.414,0.464,-0.127,0.464,0.844,0.243,0.539,-0.114 (inactive),0.138,0.0574
C=C(COC)C(=O)CC[C@H](OC(=O)c1ccccc1-c1ccccc1C(=O)O)c1ccc(OCCO)cc1,-0.249,1.42,-0.0729,0.512,-0.0342,1.09,1.11,0.552 (inactive),0.347,-0.236
CC(=O)NCCCC[C@@H]1NC(=O)[C@@H]2C[C@H](C(=O)NCCCC[N+](C)(C)C)[C@H](c3cccc(OCCO)c3)N2C1=O,-0.239,1.05,-0.126,-0.194,-0.525,0.82,1.13,0.573 (inactive),-0.204,-0.0645
COCCCNC(=O)[C@@]1(Cc2ccccc2N=[N+]=[N-])N=C(c2ccc(OCCCO)cc2)O[C@H]1c1ccccc1CN=[N+]=[N-],0.377,0.556,0.185,1.07,1.47,1.78,1.26,-0.344 (inactive),0.893,-0.192
COC(=O)c1ccc(OC)c(/C=C\CC(CCc2ccccc2)OC(C)=O)c1 (stereo not given),-0.28,-0.115,-0.118,-0.672,-0.394,-0.289,-0.288,-2.76 (inactive),-0.458,0.101
O=C1C2C=CC(C(O)c3ccc(Br)cc3)N(Nc3ccccc3)C2C(=O)N1c1ccccc1 (stereo not given),0.385,0.227,0.191,0.82,1.41,1.86,1.09,-2.33 (inactive),-0.194,-0.0645
C[C@@]1([C@@H](NC(=O)c2cccs2)c2ccc(-c3ccccc3)cc2)C[C@H]1C1CCCCC1,-0.11,-1.29,-0.428,-0.376,-0.41,0.783,-0.253,2.66 (inactive),-0.232,-0.523
Cc1ccccc1C(O)C1C=CC2C(=O)N(C)C(=O)C2N1Nc1ccc([N+](=O)[O-])cc1[N+](=O)[O-] (stereo not given),-0.0166,0.14,0.084,0.922,1.65,1.65,1.27,0.248 (inactive),1.59,-0.0645
CN(C)CCCCNC(=O)[C@H]1C[C@H]2C(=O)N[C@@H](CCCC[N+](C)(C)C)C(=O)N2[C@H]1c1cccc(OCCO)c1,-0.235,1.09,-0.116,-0.0012,-0.606,0.417,1.26,2.9 (inactive),-0.268,-0.0994
COC(=O)C(CC#Cc1ccc2c(c1)[C@]1(C(=O)N2)[C@H](C(=O)N2CCc3cc(OC)c(OC)cc3C2)[C@H]2C(=O)O[C@H](c3ccccc3)[C@H](c3ccccc3)N2[C@@H]1c1ccc(OCCO)cc1)C(=O)OC,-0.295,1.53,-0.145,0.945,1.54,1.75,1.31,0.732 (inactive),0.672,0.0373
O=C1O[C@H](c2ccccc2)[C@H](c2ccccc2)N2[C@H]1[C@@H](C(=O)N1CCCCCCC1)[C@]1(C(=O)Nc3ccccc31)[C@H]2c1ccc(O)cc1,4.2,2.71,1.1,1.61,1.83,2.55,1.37,0.168 (inactive),3.92,4.73
CCN(CC)c1ccc(N2CC=CC34O[C@@H]5/C=C\CCCOC(=O)C5[C@H]3C(=O)N(CCCCCO)[C@@H]4C2=O)cc1 (stereo not given in full),0.0158,-1.53,-0.205,-1.03,-1.2,1.04,0.516,0.609 (inactive),-0.663,-0.0994
CCCC=C(CCC)[C@@H](NS(=O)(=O)CC)c1ccccc1,-0.14,-0.534,0.0583,0.576,1.15,0.808,1.09,1.33 (inactive),0.725,-0.0645
C=C[C@H](C)[C@H](OC(=O)Nc1ccc(SC)cc1)c1ccc(O)c2ccccc12,-0.0571,-0.0235,0.0243,-0.624,-0.718,0.583,1.05,2.77 (inactive),-0.744,-0.268
COC(=O)[C@@]1(Cc2ccc(OC)cc2)[C@H]2c3cc(C(=O)N(C)C)n(CCF)c3C[C@H]2CN1C(=O)c1ccccc1,0.999,0.245,0.0398,0.419,1.66,1.97,1.33,-1.11 (inactive),0.98,0.31
COc1ccc([Si](C)(C)[C@@H]2[C@@H](CCO)O[C@]3(C(=O)N(Cc4cccc(N5C(=O)COc6ccccc65)c4)c4ccccc43)[C@H]2C)cc1,0.0857,-0.183,-0.072,0.492,0.0822,1.18,0.818,-1.22 (inactive),-0.287,-0.164
